# Data from PubChem BioAssay (Tox21).
# Records with an inconclusive call do not appear. Unmarked numbers belong to inactive results. Activity calls are given as the source filed them. Calls come from the whole dose curve; as a rule, active = well fitted cell-killing curve with a large enough effect in the repeat runs; inconclusive = weak or mixed curves, or effect the other way; inactive = no such curve, though single readings can be large or run the other way.
# Assay: Caspase-3/7 induction in CHO-K1 cells by small molecules, qHTS cell viability counter screen (AID 1346979); note: nearly all actives have a fitted effect of over 35% in size
# Conditions: CellTiter-Fluor fluorescence, 17 h; series mostly up to 92.4 µM; activity change, negative = cytotoxicity: at the top concentration
# Source text: National Center for Advancing Translational Sciences [NCATS]
# NIH Chemical Genomics Center [NCGC]
# U.S. Environmental Protection Agency [EPA]
# National Institutes of Environmental Health Sciences [NIEHS]
# National Toxicology Program [NTP]
# U.S. Food and Drug Administration [FDA]
# Apoptosis is a process of programmed cell death and plays a central role in the development of multicellular organisms. It is a highly regulated process and induces cell death by activating caspases, which are the members of cysteine aspartic acid-specific protease (caspase) family. Caspases involved in apoptosis are classified by their mechanism of action as initiator caspases (caspase-2, -8, -9 and -10) and executioner caspases (caspase-3, -6, and -7). Inhibition of apoptosis results in number of cancers, autoimmune diseases, inflammatory diseases and viral infection. To identify small molecule compounds that induce apoptosis, a homogeneous, luminescent Caspase-Glo 3/7 assay was used. Wild type CHO-K1 cells were used to screen Tox21 libraries for identifying caspase-3/7 activity inducers. Also cytotoxicity of the compounds was tested in parallel by measuring the cell viability using CellTiter-Fluor assay system in the same wells.
# Tox21 Assay Protocol Summary:
# CHO-K1 cells were dispensed at 1,500 per well in 5uL of culture medium into white solid bottom 1536-well plates (Corning Life Sciences, Corning, NY) using a Multidrop Combi (Thermo Scientific, Waltham, MA) dispenser. The assay plates were incubated at 37 C and 5% CO2 for 5hr, and then 23nL of compounds dissolved in DMSO and positive control were transferred using a Pintool station (Wako, San Diego, CA). The assay plates were incubated at 37C and 5% CO2 for 17hr. For cytotoxicity read, after 16hr incubation at 37C, 1uL CellTiter-Fluor reagent (Promega Corporation, Madison, WI) was added to each well of the assay plates using Flying Reagent Dispenser (FRD, Aurora Discovery, San Diego, CA). After 1hr incubation at 37C and 5% CO2, the fluorescence signal was quantified using a ViewLux plate reader (PerkinElmer, Shelton, CT).
# % is set by controls: 0 for no effect and ±100 for the full control effect; potency is the fitted concentration of half-maximal effect.
SMILES,"activity change, negative = cytotoxicity",Potency
COc1cc(OC)nc(NC(=O)NS(=O)(=O)Nc2ccccc2C(=O)N(C)C)n1,2.36%,
COc1c(Br)cc(Br)c(C)c1Br,-0.268%,
O=C(CCN1CCC(c2ccccc2)C1)c1ccc2c(c1)OCCO2 (stereo not given),,26.6 µM (active)
Nc1ccc(Oc2cccc(Oc3ccc(N)cc3)c2)cc1,-9.98%,
CC(C)(C)c1ccc(OC2CCCCC2O)cc1 (stereo not given),,61.1 µM (active)
[Cl][Eu]([Cl])[Cl],-0.084%,
O=S(=O)(c1ccc(OCc2ccccc2)cc1)c1ccccc1O,,43.3 µM (active)
O=C1OCc2ccccc21,-0.609%,
CN[C@H]1CC[C@@H](c2ccc(Cl)c(Cl)c2)c2ccc(S(N)(=O)=O)cc21,,61.1 µM (active)
O=C1OC(O)C(C(Cl)Cl)=C1Cl (stereo not given),,17.8 µM (active)
CN1CCN(C)CC1,10%,
Cc1cc(Br)ccc1NC(=O)CCl,,21.7 µM (active)
CCCCCCCCCCCC(=O)Cl,-2.76%,
O=c1[nH]cccc1O,0.868%,
CCOC(=O)OC(=O)OCC,1.91%,
C=CC(=O)OCCOC1C2CCC1C1CC=CC12 (stereo not given),4.17% [at 19 µM],
CC/C(=C(/c1ccc(O)cc1)c1ccc(OCCN(C)C)cc1)c1ccccc1,,32 µM (active)
Clc1ccc2c(Cl)ccnc2c1,7.21%,
O=[N+]([O-])c1ccc(CO)cc1,-1.39%,
CCOc1nc(F)cc2nc(S(=O)(=O)Nc3c(Cl)cccc3C(=O)OC)nn12,-0.525%,

SMILES,"activity change, negative = cytotoxicity",Potency
C1CCSC1,5.8%,
O=C1C=CC(=O)N1c1cccc(N2C(=O)C=CC2=O)c1,,5.45 µM (active)
CC1(C)[C@H](C(=O)OCc2cccc(Oc3ccccc3)c2)[C@@H]1C=C(Cl)Cl,2.4%,
C=C[Si](C)(C)Cl,6.64% [at 8.39 µM],
COC(=O)c1ccc([N+](=O)[O-])cc1,-1.57%,
CCCCCN=C(N)N/N=C/c1c[nH]c2ccc(OC)cc12,,29.8 µM (active)
CC1(C)[C@H]2CC[C@]1(C)C(=O)C2,,61.1 µM (active)
CCN(CC)c1ccc(N=Nc2ccccc2)cc1,,48.6 µM (active)
Cc1ccc(Cl)c(N)c1Cl,3.55%,
CCc1cccc(C)c1N(C(=O)CS(=O)(=O)O)C(C)COC (stereo not given),4.55%,
CCN(CC)c1ccc2c(c1)Oc1cc(N(CC)CC)ccc1C21OC(=O)c2ccccc21,,2.37 µM (active)
Oc1cccc2c(O)cccc12,,54.5 µM (active)
Oc1ccc2c(c1)CCC2,-1.08%,
C=COCCCC,0.477%,
C=C1C(CCl)(CCl)C2(Cl)C(Cl)C(Cl)C1(Cl)C2(Cl)Cl (stereo not given),,53.8 µM (active)
Nc1ccc(F)c([N+](=O)[O-])c1,-1.71%,
CCCCCCCCOC(=O)c1cc(O)c(O)c(O)c1,,1.09 µM (active)
Cc1ccc(C=O)cc1,-4.72% [at 42.5 µM],
CC1=CC[C@@H](C(C)(C)O)CC1,3.49%,
CN(C/C=C/c1ccccc1)Cc1cccc2ccccc12,-0.795% [at 42.5 µM],
